Screens from PubChem.
Compounds with a hit are over-represented: about 1.2% of the library has one in this group of screens.
Avidin bead fluor – avidin bead compound fluorescence profile | hit rate 0.38% among 220,000 | fluorescence (KMESF) at 10 µM | AID 1775 | Avidin beads, compound fluorescence 488/530 nm, flow cytometry; hits give high values; in the data active = fluorescence above about 47
RGS8-Gao – human RGS8-Galphao interaction regulation. P09471. multiplexed bead flow cytometry, RGS8-Galphao binding; actives lie on both sides. response (percent of control binding), % at 10 µM. hit rate 0.34% among 220,000. AID 1423; in the data active = response below about 60% or above about 140%; inactive = in between;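 also: Galphao activated as the GDP aluminium fluoride complex binding bead-coupled RGS8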
Target sequence (P09471 whole entry, looked up): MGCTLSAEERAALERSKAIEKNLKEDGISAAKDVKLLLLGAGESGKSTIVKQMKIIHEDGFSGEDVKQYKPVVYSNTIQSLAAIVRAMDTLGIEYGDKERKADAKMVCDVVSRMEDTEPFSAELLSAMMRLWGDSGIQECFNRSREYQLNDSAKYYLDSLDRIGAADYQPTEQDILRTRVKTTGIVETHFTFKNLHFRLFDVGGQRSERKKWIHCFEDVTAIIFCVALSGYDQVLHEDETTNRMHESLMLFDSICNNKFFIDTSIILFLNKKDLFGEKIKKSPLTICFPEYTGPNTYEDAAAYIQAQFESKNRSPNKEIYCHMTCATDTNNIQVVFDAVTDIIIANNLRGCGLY
RGS7-Gao reg – regulators of human RGS7-Galphao interaction; P09471; Multiplexed bead flow cytometry, RGS7-Galphao binding; actives lie on both sides; binding response (% of control), % at 10 µM; hit rate 0.35% among 220,000; AID 1439; in the data active = binding response below about 49% or above about 150%; inconclusive = no clear call, values can overlap the other calls; inactive = in between;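 also: fluorescent Galphao held in activated GDP-AlF4 state binding bead-coupled RGS7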
RGS4-Gao reg – human RGS4-Galphao interaction regulation. Multiplexed bead flow cytometry, RGS4-Galphao binding; actives lie on both sides. binding response (% of control), % at 10 µM. hit rate 0.33% among 220,000; in the data active = binding response below about 49% or above about 150%; inactive = in between;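 also: fluorescent Galphao activated with aluminum fluoride binding bead-coupled RGS4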
RGS16-Gao HTS – RGS16-Galphao interaction regulator (human) | O15492+P09471 | bead-based flow cytometry RGS16-Galphao binding, fluorescence; actives lie on both sides | binding response (% of control), % at 10 µM | hit rate 0.38% among 220,000 | AID 1441;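 also: Galphao activated by GDP with aluminum fluoride before binding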
GSH bead fluor – compound fluoresces at 488/530 nm on GSH beads | GSH beads flow cytometry, compound fluorescence 488/530 nm; hits give high values | fluorescence (KMESF) at 10 µM | hit rate 0.25% among 190,000; in the data active = fluorescence above about 89;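 also: glutathione beads carrying GST-tagged Bcl family fusion proteins plus one bare bead set; values are compound well signal with DMSO vehicle wells as background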
RGS-Gao – modulates binding between human RGS4 and Galphao | multiplexed bead flow cytometry, RGS–Galpha-o binding | RGS4–Galpha-o binding response, % at 10 µM | shares compounds with RGS16-Gao HTS | AID 1504 | hit rate 99% among 1,600;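 also: fluorescently labeled Galpha-o bound to GDP with aluminium fluoride binding biotinylated RGS beads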
Biotin-avidin – counter-screen: compounds disrupting biotin binding to avidin beads; streptavidin beads, fluorescein-biotin binding, flow cytometry; inhibition, % at 10 µM; shares compounds with RGS16-Gao HTS; AID 1783; 1,700 tested, under 10 active;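 active = inhibition above 50%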;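 also: median green fluorescence of gated singlet beads compared with DMSO control wells; 0% = DMSO wells and 100% = complete loss of bead fluorescence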
RGS8-Gao confirm – confirmation of regulators of human RGS8-Galphao interaction | shares compounds with RGS16-Gao HTS | bead-based flow cytometry RGS8-Galphao binding, fluorescence; actives lie on both sides | binding response (% of control), % at 10 µM | hit rate 3% among 1,700; in the data active = binding response below about 72% or above about 130%; inactive = in between;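 also: Galphao activated as GDP AlF4 complex before binding bead RGS8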
RGS7-Gao single – RGS7-Galphao interaction regulation, single point confirmation; bead-based flow cytometry RGS7-Galphao binding; actives lie on both sides; AID 1837; shares compounds with RGS16-Gao HTS; hit rate 7.8% among 1,700; response (percent of control binding), % at 10 µM; in the data active = response below about 75% or above about 130%; inactive = in between;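 also: fluorescent Galphao activated with GDP and aluminum fluoride binding bead-coupled RGS7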
RGS16-Gao single – confirmation of regulators of human RGS16-Galphao interaction. shares compounds with RGS16-Gao HTS. bead-based flow cytometry, RGS16-Galphao binding; actives lie on both sides. response (% of control binding), % at 10 µM. hit rate 4% among 1,700. AID 1838; in the data active = response below about 74% or above about 130%; inactive = in between;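 also: Galphao activated as the GDP aluminium fluoride complex binding bead-coupled RGS16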
RGS4-Gao single – RGS4-Galphao interaction regulation, single point confirmation | binding response (% of control), % at 10 µM | hit rate 4% among 1,700 | shares compounds with RGS16-Gao HTS | RGS4-Galphao binding, multiplexed bead flow cytometry; actives lie on both sides | AID 1840; in the data active = binding response below about 74% or above about 130%; inactive = in between
RGS19-Gao conf – RGS19-Galphao interaction regulation, single point confirmation. shares compounds with RGS16-Gao HTS. bead-based flow cytometry RGS19-Galphao binding; actives lie on both sides. response (percent of control binding), % at 10 µM. hit rate 5% among 1,700; in the data active = response below about 50% or above about 160%; inactive = in between;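 also: 100% = no compound control and 0% = blank background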
Target sequence (P09471 whole entry, looked up): as above
Target sequence (P49795 whole entry, looked up): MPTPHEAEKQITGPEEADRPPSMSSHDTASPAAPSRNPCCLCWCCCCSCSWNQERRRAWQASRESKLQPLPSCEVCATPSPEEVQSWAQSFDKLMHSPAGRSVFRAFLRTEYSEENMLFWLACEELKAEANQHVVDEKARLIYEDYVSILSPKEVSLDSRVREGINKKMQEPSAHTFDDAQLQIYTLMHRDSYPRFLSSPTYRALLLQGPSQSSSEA
* = called active by the depositor; [ ] = another dose, or the depositor's remark. Unless noted, no rule for the calls is given here.

For CCn1nnc(NC(=O)CSc2ccc(Cl)cc2)n1 the results were GSH bead fluor 34, Biotin-avidin 0, RGS8-Gao confirm 97, RGS7-Gao single 90, RGS16-Gao single 100, RGS4-Gao single 93 and RGS19-Gao conf 114.
Screening O=C(C(=O)N1CCCc2ccccc21)N1CCCc2ccccc21 returned Avidin bead fluor 4, RGS8-Gao 124, RGS7-Gao reg 103, RGS4-Gao reg 105, RGS16-Gao HTS 182*[activator], GSH bead fluor 7, RGS-Gao 105*, Biotin-avidin -2, RGS8-Gao confirm 100, RGS7-Gao single 101, RGS16-Gao single 101, RGS4-Gao single 99 and RGS19-Gao conf 98.
For CCN(CC(=O)Nc1ccc2c(c1)OCCO2)c1ccc(S(=O)(=O)N2CCOCC2)cn1 the results were Avidin bead fluor 2, RGS8-Gao 90, RGS7-Gao reg 84, RGS4-Gao reg 80, RGS16-Gao HTS -83*, GSH bead fluor 5, RGS-Gao 80*, Biotin-avidin 1, RGS8-Gao confirm 102, RGS7-Gao single 103, RGS16-Gao single 99, RGS4-Gao single 102 and RGS19-Gao conf 112.
For CN1CCN(Cc2cc(=O)oc3ccc(Cl)cc23)CC1 the results were Avidin bead fluor 8, RGS8-Gao 100, RGS7-Gao reg 103, RGS4-Gao reg 105, RGS16-Gao HTS 103 and GSH bead fluor 7.
For CN1C(=O)/C(=N\OC(=O)c2ccccc2Cl)c2ccccc21 the results were Avidin bead fluor 7, RGS8-Gao 101, RGS7-Gao reg 107, RGS4-Gao reg 104, RGS16-Gao HTS 100 and GSH bead fluor 11.
Screening Cc1ccc(CNc2cnn(C34CC5CC(CC(C5)C3)C4)c(=O)c2Cl)cc1 returned Avidin bead fluor -2, RGS8-Gao 11*, RGS7-Gao reg 7.4*, RGS4-Gao reg 0.2*, RGS16-Gao HTS 5.8*, GSH bead fluor 22, Biotin-avidin -1, RGS8-Gao confirm 99, RGS7-Gao single 94, RGS16-Gao single 98, RGS4-Gao single 92 and RGS19-Gao conf 101.
O=C(NCc1ccc2c(c1)OCO2)c1cccc([N+](=O)[O-])c1 was read as GSH bead fluor 19, Biotin-avidin 2, RGS8-Gao confirm 101, RGS7-Gao single 100, RGS16-Gao single 103, RGS4-Gao single 101 and RGS19-Gao conf 96.
O=[N+]([O-])c1ccc2nc(SCc3ccccc3Cl)sc2c1 was read as Avidin bead fluor 16, RGS8-Gao 99, RGS7-Gao reg 97, RGS4-Gao reg 93, RGS16-Gao HTS 95 and GSH bead fluor 19.
`CCO[C@H]1OC(C(=O)N2CCN(C)CC2)=C[C@@H](C)[C@@H]1CCCO` gave Avidin bead fluor 6, RGS8-Gao 104, RGS7-Gao reg 98, RGS4-Gao reg 97, RGS16-Gao HTS 101 and GSH bead fluor 19.
Cc1ccc(N(CC(O)Cn2nc(C)cc2C)S(=O)(=O)c2ccc3ccccc3c2)cc1 (stereo not drawn) was read as Avidin bead fluor 14, RGS8-Gao 98, RGS7-Gao reg 96, RGS4-Gao reg 97, RGS16-Gao HTS 95 and GSH bead fluor 17.
Screening COc1ccc(C2C(C#N)=C(N)Oc3c2sc2nc(C)cc(C)c32)cc1 (stereo not drawn) returned Avidin bead fluor 89*, RGS8-Gao 103, RGS7-Gao reg 117, RGS4-Gao reg 121, RGS16-Gao HTS 187*[activator], GSH bead fluor 6, RGS-Gao 121*, Biotin-avidin -1, RGS8-Gao confirm 101, RGS7-Gao single 101, RGS16-Gao single 100, RGS4-Gao single 102 and RGS19-Gao conf 104.
For COc1ccc(OCC(=O)OC2CCCN(C)C2)cc1 (stereo not drawn) the results were Avidin bead fluor 7, RGS8-Gao 102, RGS7-Gao reg inconclusive, RGS4-Gao reg 99 and RGS16-Gao HTS 106.
`CN1CCN(C(c2cccc(C(F)(F)F)c2)c2nnnn2Cc2ccccc2)CC1` (stereo not drawn) gave Avidin bead fluor 5, RGS8-Gao 144*[activator], RGS7-Gao reg 120, RGS4-Gao reg 126, RGS16-Gao HTS 348, GSH bead fluor 44, RGS-Gao 126*, Biotin-avidin 1, RGS8-Gao confirm 100, RGS7-Gao single 100, RGS16-Gao single 102, RGS4-Gao single 101 and RGS19-Gao conf 105.
Screening CCOc1ccc2[nH]c(=S)[nH]c2c1 returned Avidin bead fluor 15, RGS8-Gao 101, RGS7-Gao reg 105, RGS4-Gao reg 101, RGS16-Gao HTS 103 and GSH bead fluor 27.
For Cc1cccc(N(C(=O)CNC(=O)c2ccco2)C(C(=O)NCC2CCCO2)c2ccccc2)c1 (stereo not drawn) the results were Avidin bead fluor 12, RGS8-Gao 102, RGS7-Gao reg 100, RGS4-Gao reg 101, RGS16-Gao HTS 109 and GSH bead fluor 10.
Screening CC(C)N(NC(=O)c1cccc2ccccc12)C(C)C returned Avidin bead fluor 23, RGS8-Gao 151*[activator], RGS7-Gao reg 147, RGS4-Gao reg 144, RGS16-Gao HTS 175*[activator], GSH bead fluor 11, RGS-Gao 144*, Biotin-avidin 1, RGS8-Gao confirm 102, RGS7-Gao single 103, RGS16-Gao single 98, RGS4-Gao single 100 and RGS19-Gao conf 103.
For COC(=O)c1ccc(Nc2nc(C)cc(C)n2)cc1 the results were Avidin bead fluor 42, RGS8-Gao 99, RGS7-Gao reg 102, RGS4-Gao reg 97, RGS16-Gao HTS 100 and GSH bead fluor 14.
For Cc1ccc(C)c(CN2CCNC2=O)c1 the results were Avidin bead fluor 1, RGS8-Gao 13*, RGS7-Gao reg 15*, RGS4-Gao reg 20*, RGS16-Gao HTS 7.9*, GSH bead fluor 16, Biotin-avidin 0, RGS8-Gao confirm 94, RGS7-Gao single 92, RGS16-Gao single 93, RGS4-Gao single 95 and RGS19-Gao conf 82.
